# Hit rate of the full screen: of about 2,500 compounds, about 1,100 (44%) were called active.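 The calls were made as follows: active = inhibition above 50% at 4 µM in the single-point screen; inactive = inhibition of 50% or less.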 So high a share suggests a set chosen from earlier hits. The list shows a part of the results.
# Test: TNF-a-driven NF-kB reporter inhibitors, primary screen, selectivity assay for NOD1/NOD2 signaling inhibitor project, cell-based, HEK293T NF-kB-Luc, luminescence (AID 1852)
# Conditions: TNF-a induced, 14 h, at 4 µM, active compounds read high
row,SMILES,inhibition
1,O=C(CCl)N1N=C(c2cccs2)CC1c1ccco1 (stereo not drawn),55.2% (active)
2,O=C(CCl)Nc1c(C(=O)Nc2ccc3c(c2)OCCO3)oc2ccccc12,-69.2% (inactive)
3,CC(C)(C)CC(=O)Nc1ccc(S(=O)(=O)N2CCCC2)cc1,15.8% (inactive)
4,COc1ccc(C(C(=O)NC2CCCCC2)N(C(=O)CCl)c2ccc(OC)cc2)cc1 (stereo not drawn),40.2% (inactive)
5,COc1cc(Nc2c3ccccc3nc3ccccc23)cc(OC)c1OC,-0.2% (inactive)
6,Cn1c(/C=C/c2ccc(Br)cc2)c([N+](=O)[O-])c(=O)n(C)c1=O,-12.1% (inactive)
7,CS(=O)(=O)C1=NN2C(=N)/C(=C\c3ccc(OCCOc4ccccc4)cc3)C(=O)N=C2S1,-28.3% (inactive)
8,CCOC(=O)c1c(-c2ccccc2)csc1NC(=O)CSc1nc(N)cc(N)n1,61.5% (active)
9,CCOc1cc(Br)cc(/C=N/NC(=O)c2cccnc2)c1O,69.2% (active)
10,CCN(CC)S(=O)(=O)c1cccc(NC(=O)CNc2cccc(S(=O)(=O)N3CCCC3)c2)c1,41.7% (inactive)
11,COc1ccc(-c2cc(C(F)(F)F)nc(S(C)(=O)=O)n2)cc1OC,89.3% (active)
12,COc1ccc(-c2cn(-c3ccc(C)cc3C)c(=S)[nH]2)cc1OC,18.3% (inactive)
13,COC(=O)c1sccc1NC(=O)CSc1ccccc1NS(=O)(=O)c1ccc(Br)cc1,26.3% (inactive)
14,O=C(Nc1nc2cc3c(cc2s1)OCCO3)c1ccco1,-31% (inactive)
15,COc1ccccc1-c1cc(C(F)(F)F)nc(S(=O)(=O)CCCC(=O)N2CCOCC2)n1,51.1% (active)
16,CC(C)c1ccc(S(=O)(=O)/N=C2/C=C(Sc3ncn[nH]3)C(=O)c3ccccc32)cc1,84.1% (active)
17,COc1ccc(-c2csc3ncnc(N4CCN(c5ccccc5[N+](=O)[O-])CC4)c23)cc1,-57.1% (inactive)
18,COc1ccc(CCNC(=O)c2ccc3c(c2)N(Cc2ccccc2)CCS3)cc1OC,-41.1% (inactive)
19,Cc1ccc(S(=O)(=O)Nc2cccc3ncccc23)s1,96.4% (active)
20,CC(=O)n1c(Cl)c(NC(=O)CCl)c2ccccc21,82.1% (active)
21,CCN(CC)S(=O)(=O)c1cc(OC)ccc1N=Nc1ccc(O)c2ncccc12,-1.5% (inactive)
22,N#C/C(=C(/O)Cc1cccc2ccccc12)c1nc2ccccc2s1,74.8% (active)
23,Clc1ccccc1C1=Nn2c(nnc2-c2ccncc2)SC1,84.4% (active)
24,Cn1c(=O)c2c(nc(NCc3ccco3)n2C/C=C/c2ccccc2)n(C)c1=O,78.2% (active)

row,SMILES,inhibition
1,COCCn1c(=S)[nH]c2cc(C(=O)N3CCCC(C)C3)ccc2c1=O (stereo not drawn),94.8% (active)
2,CC(=O)c1ccc(N2CCN(S(=O)(=O)c3ccc4c(c3)CC(C)N4C(=O)C3CC3)CC2)cc1 (stereo not drawn),23.2% (inactive)
3,O=[N+]([O-])c1cccc(/C=N\N=C2c3ccccc3-c3ccccc32)c1O,7.7% (inactive)
4,COc1cc(Nc2nc3ccccc3nc2NS(=O)(=O)c2ccc([N+](=O)[O-])cc2)cc(OC)c1OC,84.6% (active)
5,O=C(Nc1ccc(S(=O)(=O)N2CCOCC2)cc1)c1ccc(CN2CCc3ccccc3C2)cc1,65.5% (active)
6,CCc1nnc(NC(=O)c2nc(S(=O)(=O)Cc3ccc(C)cc3)ncc2Cl)s1,71.9% (active)
7,COc1ccc2c(c1)c(C(C)=O)c(C)n2CCc1ccccc1,53.2% (active)
8,O=C(Nc1ccc(Br)cc1)c1ccc(F)c(S(=O)(=O)N2CCN(c3ccccn3)CC2)c1,36.8% (inactive)
9,CSC(=S)N/N=C/c1ccc(Br)cc1,3.9% (inactive)
10,CCOC(=O)C1=C(Cc2ccc(F)cc2)C(=O)c2ccccc2C1=O,90.8% (active)
11,Cc1c(C#N)c(NC(=O)CCl)n(Cc2ccccc2)c1C,95.9% (active)
12,COc1ccccc1NS(=O)(=O)c1cccc(-n2c(O)c(C=Nc3ccccc3C(=O)O)c3ccccc3c2=O)c1,69% (active)
13,CCN(c1ccccc1)S(=O)(=O)c1ccc(NC(=S)NC(=O)c2cccs2)cc1,43.4% (inactive)
14,Cc1ccc(NS(=O)(=O)c2sc3ccc(Cl)cc3c2C)cc1,9.4% (inactive)
15,COc1ccc(C(=O)N/N=C(\c2ccccc2)c2ccccn2)cc1,46.3% (inactive)
16,NC(=O)C1CCN(c2ccc(S(=O)(=O)N3CCC(Cc4ccccc4)CC3)cn2)CC1,32.5% (inactive)
17,CCN1/C(=C/c2sc(-c3ccccc3C)c[n+]2C)Sc2ccccc21,95.5% (active)
18,CCOc1ccc(CCNC(=O)c2ccc3c(=O)[nH]c4c(C(=O)NC(C)C)sc(=S)n4c3c2)cc1,50.9% (active)
19,Clc1ccccc1/C=C/c1nc(-c2ccccn2)no1,-22.3% (inactive)
20,Cc1ccc(OCC(=O)c2cc(C)n(Cc3cccs3)c2C)c([N+](=O)[O-])n1,68.2% (active)
21,O=C(N/N=C/c1ccccn1)c1ccc(Cl)c(Cl)c1,101% (active)
22,Cc1cccc(C)c1OCC(=O)OC/C(O)=C(\C#N)c1nc2ccccc2[nH]1,101% (active)
23,CC(C)NC(=O)c1sc(=S)n2c1[nH]c(=O)c1ccc(C(=O)NCCc3ccc(Cl)cc3)cc12,42.5% (inactive)
24,Cc1ccc(-n2nc3c(=O)n(C(C)C(=O)NCCC4=CCCCC4)nc(C)c3c2C)cc1 (stereo not drawn),54.3% (active)

row,SMILES,inhibition
1,c1ccc(CNc2ncnc3ccccc23)cc1,65.6% (active)
2,CCc1ccc(C(=O)OCC(=O)c2c(N)n(CC(C)C)c(=O)n(C)c2=O)cc1,23.2% (inactive)
3,Cc1ccn2cc(-c3cc4ccccc4oc3=O)nc2c1,-79.5% (inactive)
4,CC(C)c1ccc(S(=O)(=O)c2cc3cc(Br)ccc3oc2=O)cc1,32.3% (inactive)
5,CCOC(=O)C1(Cc2ccccc2C)CCCN(C(=O)CN2C(=O)CSC2=O)C1 (stereo not drawn),31.1% (inactive)
6,CCC(=O)Nc1ccc(C(=O)Cn2ncc(Cl)c(Cl)c2=O)cc1,56.5% (active)
7,Cc1oc(-c2cc(F)ccc2F)nc1CN1CCN(c2ncnc3ccccc23)CC1,104% (active)
8,C=CCn1c(SCC(=O)Nc2sccc2C(N)=O)nc2sc(CC)cc2c1=O,44.9% (inactive)
9,O=C(NC(=C(Cl)Cl)S(=O)(=O)c1ccc(Cl)cc1)c1ccccc1,97.1% (active)
10,CC(=O)NC(c1ccccc1)c1cc([N+](=O)[O-])c2cccnc2c1O (stereo not drawn),99.5% (active)
11,O=C(CN1CCCC1)N/N=C/c1c(O)ccc2ccccc12,87.6% (active)
12,CC1=CC(C)(C)Nc2ccc(OC(=O)C(C)N3C(=O)c4ccccc4C3=O)cc21 (stereo not drawn),40.1% (inactive)
13,COC(=O)c1ccc2c(c1O)C(=O)c1ccccc1C2=O,-53.2% (inactive)
14,CN(c1ccccc1)S(=O)(=O)c1ccc(C(=O)Nc2nnc(-c3ccc(F)cc3)o2)cc1,95% (active)
15,CC(C)c1ccc(-c2nc3ccccc3s2)cc1,14.5% (inactive)
16,C/C(=N\NC(=O)c1ccc(Cl)c(Cl)c1)c1ccccn1,102% (active)
17,COc1ccc(NS(=O)(=O)c2cccc(NC(=O)c3ccc(Cl)nc3)c2)cc1,42% (inactive)
18,Cc1ccc(C(=O)Nc2sc(C)c(-c3ccccc3)c2C(N)=O)cc1[N+](=O)[O-],-277% (inactive)
19,Cc1cc(Cl)ccc1OCC(=O)Nc1ccccc1NS(=O)(=O)c1cccs1,21.7% (inactive)
20,CCc1ccc(OCC(=O)Nc2ccc(-c3cc4ccccc4oc3=O)c(OC)c2)cc1,51.2% (active)
21,COC(=O)c1scc(C#N)c1N/N=C(\C#N)S(=O)(=O)c1ccc(Cl)cc1,-8.6% (inactive)
22,CC1CCN(C(=O)c2ccc(S(=O)(=O)Cc3cc(F)ccc3F)c([N+](=O)[O-])c2)CC1,50.4% (active)
23,N#Cc1c(-c2ccccc2)nc(SCc2cccc(C(F)(F)F)c2)[nH]c1=O,-14.5% (inactive)
24,O=C(Nc1sc2c(c1C(=O)O)CCCC2)c1ccc(F)cc1,-13.9% (inactive)

row,SMILES,inhibition
1,COc1ccc(C(=O)Nc2ccc(-c3ccc(C)o3)cc2)cc1S(=O)(=O)N1CCOCC1,66.1% (active)
2,Cc1nc([N+](=O)[O-])c(Sc2nc3ccccc3[nH]2)n1Cc1ccccc1,36.1% (inactive)
3,Nc1ccc2c(c1)C(=O)C(=O)c1ccccc1-2,97.6% (active)
4,COCCN(Cc1ccccc1)C(=O)c1cc(-c2ccc(OC)c(OC)c2)nc2ccccc12,20% (inactive)
5,O=C(N/N=C/c1ccc([N+](=O)[O-])o1)c1ccc2c(c1)OCO2,71.8% (active)
6,COc1cc(OC)c(OC)cc1/C=C1\CC(C)C/C(=C\c2cc(OC)c(OC)cc2OC)C1=O (stereo not drawn),32.3% (inactive)
7,O=S1(=O)C=C(Sc2nc3cc(Cl)ccc3o2)c2ccccc21,91.1% (active)
8,CCOc1cc(/C=C2\C(=N)N3N=C(S(C)(=O)=O)SC3=NC2=O)ccc1OCCOc1cccc(OC)c1,-31.3% (inactive)
9,C=CCSc1nsc(NC(=O)Nc2ccc(F)cc2)n1,43.4% (inactive)
10,O=C(c1ccc(S(=O)(=O)c2cccc(Cl)c2)c([N+](=O)[O-])c1)N1CCN(c2ccccn2)CC1,35.5% (inactive)
11,CCOc1ccc(-n2c(C)c(C(C)=O)c3cc(OC(C)=O)ccc32)cc1,78.7% (active)
12,Cc1ccc(S(=O)(=O)Nc2cccc3cccnc23)cc1,105% (active)
13,COc1ccc(C(=O)Nc2ccccc2C(=O)N/N=C/c2ccccn2)cc1OC,102% (active)
14,COCC1CCN(C(=O)c2cc(COc3cccc4cnccc34)on2)CC1,52.7% (active)
15,Cn1cc([N+](=O)[O-])c(C(=O)Nc2cc(Oc3ccccc3)cc([N+](=O)[O-])c2)n1,73.2% (active)
16,C=CC[n+]1c(-c2ccc(Cl)cc2Cl)csc1Nc1c(C)n(C)n(-c2ccccc2)c1=O,28.9% (inactive)
17,O=C(c1ccc(Cn2c(=S)[nH]c3cc4c(cc3c2=O)OCO4)cc1)N1CCN(c2ncccn2)CC1,59.2% (active)
18,Nc1[nH]nc2ncc3cc4ccccc4nc3c12,36.8% (inactive)
19,N=C1SC(c2ccccc2)C(=O)N1c1ncc(Cc2ccccc2Cl)s1 (stereo not drawn),106% (active)
20,CCOC(=O)N=Nc1c2ccccc2c2nc3no[nH]c3nc12,105% (active)
21,O=c1cc(C(F)(F)F)nc(SCc2cccc3ccccc23)[nH]1,61.3% (active)

# From PubChem BioAssay AID1852 (Sanford-Burnham Center for Chemical Genomics, 2009)
